Reference: PubChem BioAssay
Where “and” joins values, the source holds several entries; their conditions need not be identical. Identical values can stand only once. Calls of active or inactive are those of the source.

Columns and labels:
[1] = compound effects on lung adenocarcinoma cell viability – A549, calcein-AM fluorescence, 48 h, basal, profiling panel (AID 1162); conditions: higher = more signal
[2] = compound effects on differentiated 3T3-L1 adipocyte viability – cell-based, 3T3-L1 adipocytes, calcein-AM fluorescence, 48 h, basal, profiling panel (AID 1163); conditions: 3T3-L1 adipocytes viability, higher = more signal
[3] = compound effects on hepatocellular carcinoma cell viability – HepG2, calcein-AM fluorescence, 48 h, basal, profiling panel (AID 1164); conditions: higher = more signal
[4] = compound effects on multiple myeloma cell viability – MM1S, calcein-AM fluorescence, 48 h, basal, profiling panel (AID 1165); conditions: higher = more signal
[5] = calcein-AM signal in unstimulated myeloma cells – cell-based, calcein-AM fluorescence, 48 h, PK04 Diversity Set, profiling panel (AID 1166); conditions: RPMI8226 myeloma viability, higher = more signal;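 further: cells grown under basal conditions without added stimulus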
[6] = JC-1 mitochondrial signal, unstimulated HepG2 cells – cell-based, JC-1 fluorescence, 24 h, 100 nL compound, profiling panel (AID 1167); conditions: HepG2 mitochondrial potential, higher = more signal
[7] = JC-1 mitochondrial signal, unstimulated adipocytes – cell-based, JC-1 fluorescence, 3T3-L1 adipocytes, 24 h, 100 nL compound, profiling panel (AID 1168); conditions: JC-1 mitochondrial fluorescence, higher = more signal, called active from +8 up or from −8 down
[8] = JC-1 mitochondrial signal, unstimulated myeloma cells – cell-based, JC-1 fluorescence, RPMI8226, 24 h, 100 nL compound, profiling panel (AID 1169); conditions: JC-1 mitochondrial potential fluorescence, higher = more signal
[9] = JC-1 mitochondrial signal, unstimulated MM1S myeloma – cell-based, JC-1 fluorescence, 24 h, 100 nL compound, profiling panel (AID 1170); conditions: MM1S mitochondrial potential, higher = more signal
[10] = resazurin metabolic signal in A549 cells – cell-based, resazurin fluorescence, 24 h, PK04 Diversity Set, profiling panel (AID 1171); conditions: A549 viability, higher = more signal, called active from +8 up or from −8 down
Further: test concentration not given here.

Compound | z-score [1] | z-score [2] | z-score [3] | z-score [4] | z-score [5] | z-score [6] | z-score [7] | z-score [8] | z-score [9] | z-score [10]
CC(CO)N1C(=O)[C@@H]2C3C(=O)OCCC=C[C@H]3OC23C=CCN(Cn2nnc4ccccc42)C(=O)[C@@H]13 (stereo not given in full) | -0.515 and 0.432 | -0.101 and 0.061 | -0.562 and -0.713 | 0.922 and -0.0987 | -0.28 and 0.0829 | -1.01 and -0.375 | -0.259 (inactive) and -1.12 (inactive) | 0.46 and -0.0108 | 0.198 and -0.363 | -0.116 (inactive) and 0.785 (inactive)
CCN1C(=O)[C@H]2[C@H]3[C@H](O)[C@H](O)CC(=NOC)[C@@H]3CC[C@H]2C1=O | 0.357 | -0.344 | -0.0225 | -0.106 | 0.887 | 0.459 | 1.7 (inactive) | 0.0805 | -0.218 | -0.562 (inactive)
CC(C)CON=C1C[C@@H](O)[C@@H](O)[C@@H]2[C@@H]3C(=O)N(c4cccc(Oc5ccccc5)c4)C(=O)[C@@H]3CC[C@H]12 | 0.259 | 0.425 | -0.641 | 0.957 | -0.0145 | 1.34 | 0.461 (inactive) | 0.288 | -0.309 | -0.0819 (inactive)
CC(CO)N1C(=O)[C@@H]2C3C(=O)OCCC=C[C@H]3OC23C=CCN(Cc2ccccc2)C(=O)[C@@H]13 (stereo not given in full) | 0.606 and 0.0694 | 0.888 and 0.458 | 0.237 and 0.113 | 0.34 and 0.311 | -0.306 and -0.454 | 0.567 and 0.15 | 0.932 (inactive) and 0.902 (inactive) | -0.914 and 0.0338 | 0.789 and 0.282 | 0.305 (inactive) and 0.147 (inactive)
COC(=O)C1=C(C)N(Cc2ccccc2)[C@]23O[C@](C(=O)OC)(C(=O)N2[C@@H]1c1ccccc1)[C@H]1C(=O)N(c2ccccc2)C(=O)[C@H]13 | 0.0342 and 1.13 | 0.513 and 1.12 | -0.254 and -0.339 | 0.149 and 0.0697 | -0.483 and 0.292 | 0.369 and 0.573 | 0.658 (inactive) and 0.885 (inactive) | -0.749 and -0.197 | 0.702 and 0.235 | 0.376 (inactive) and -0.0028 (inactive)
CCCCN1CC=CC23O[C@@H]4C=CCCOC(=O)C4[C@H]2C(=O)N(C(C)CO)[C@@H]3C1=O (stereo not given in full) | -0.301 and -0.336 | -0.457 and -0.57 | -0.469 and -0.612 | 1.07 and 0.893 | -0.736 and -0.717 | -0.494 and -0.753 | -0.433 (inactive) and -0.828 (inactive) | -0.129 and 0.0982 | -0.686 and -0.347 | 0.237 (inactive) and -0.595 (inactive)
C=CCN(C(=O)C1N(c2c(Cl)cccc2CO)C(=O)C2C(C(=O)O)C3C=CC21O3)c1ccc(OC)cc1 (stereo not given) | -0.211 and 1.87 | 1.02 and 0.581 | -0.915 and 1.6 | 0.972 and -0.224 | -0.998 and 0.529 | -0.877 and 0.862 | -0.955 (inactive) and 0.659 (inactive) | -0.106 and -0.544 | 0.644 and 0.576 | -0.475 (inactive) and 1.02 (inactive)
C=CCN(CCCC)C(=O)C1N(c2ccc(CCO)cc2)C(=O)C2C(C(=O)O)C3C=CC21O3 (stereo not given) | -0.635 and 0.444 | 0.79 and 0.378 | -0.97 and -0.116 | 0.853 and 1.11 | -0.0527 and 0.0382 | -0.63 and 0.869 | -0.915 (inactive) and 1.18 (inactive) | 0.16 and 0.0627 | 0.748 and 1.93 | -0.223 (inactive) and -0.442 (inactive)
CC(C)=NOCc1ccc(-c2cn([C@@H]3COC[C@H]3O)nn2)cc1 | 0.0524 | 0.371 | 0.239 | -0.812 | 0.176 | -0.32 | -0.0926 (inactive) | 0.169 | 1.43 | -0.207 (inactive)
COC(=O)C1=C(C)N(Cc2ccccc2)C2=C3C(=O)CCC[C@@H]3[C@@](O)(C(=O)OC)C(=O)N2[C@@H]1c1ccccc1 | 0.941 and 0.383 | 0.662 and -0.219 | 0.408 and -0.0984 | -2.99 | 0.28 and -2.5 | 1.07 and -0.0794 | -0.512 (inactive) and 0.739 (inactive) | 0.0423 and -0.467 | 1.36 and -0.505 | 0.477 (inactive) and 0.238 (inactive)
CCOC(=O)CCN1C(=O)[C@H]2[C@H]3[C@H](O)[C@H](O)CC(=NNC(=O)OCC)[C@@H]3CC[C@H]2C1=O | 0.241 | -0.0796 | 0.076 | -0.847 | -0.314 | -0.566 | -0.541 (inactive) | 0.209 | -0.479 | -0.453 (inactive)
C=CCN(C(=O)C1N(C(C)(C)CO)C(=O)C2C(C(=O)O)C3C=CC21O3)C(C)(C)C (stereo not given) | -0.209 and -0.173 | -0.72 and 0.343 | 0.384 and 0.816 | 0.676 and 0.647 | 0.0691 and 0.0574 | -0.896 and 0.142 | -0.308 (inactive) and 0.228 (inactive) | 0.669 and -0.287 | 0.88 and 0.351 | -0.777 (inactive) and -0.128 (inactive)
C=CCN(C(=O)C1N(CCOCCO)C(=O)C2C(C(=O)O)C3C=CC21O3)c1ccc(OC)cc1 (stereo not given) | -0.0891 and 0.163 | -0.24 and 0.366 | 0.136 and 0.857 | 0.963 and -0.688 | -0.25 and 0.0863 | 0.191 and -1.15 | 0.124 (inactive) and 1.32 (inactive) | -0.0484 and 0.126 | 1.01 and 0.642 | -0.237 (inactive) and 0.168 (inactive)
C=CCN(CCCC)C(=O)C1N(CCOCCO)C(=O)C2C(C(=O)O)C3C=CC21O3 (stereo not given) | -0.397 and -0.276 | 0.28 and -0.404 | -1.2 and -1.42 | 0.929 and 0.966 | -0.234 and 0.295 | -0.419 and -0.964 | -0.309 (inactive) and -0.776 (inactive) | 0.563 and 0.0271 | 0.0912 and -0.0623 | -0.169 (inactive) and -0.593 (inactive)
